Test results from PubChem BioAssay AID624483 (NMMLSC, 2012).
Screen size: about 360,000 compounds; about 11,000 (3.1%) were called active. Inconclusive results (about 2%) are left out. Many of the other results were omitted from the sample, so actives are more common in it than they were. A number with no mark means an inactive call. Cut-off read from the data, not from the text of the source: active = fluorescence intensity above about 16000; inconclusive = no clear call, values can overlap the other calls; inactive = below that.

Assay: counter-screen for toxin protease inhibitors: compound fluorescence, primary screen, artefact control for toxin protease inhibitor project, biochemical, multiplex microsphere, HTS (AID 624483)
Details: compound autofluorescence counterscreen, microsphere flow cytometry; stronger effect = higher value

SMILES	fluorescence intensity
CCCSc1nsc(N)n1	17300 (active)
CC1CCC(NS(=O)(=O)c2ccc3c(c2)n(C)c(=O)c(=O)n3C)CC1 (stereo not given)	22600 (active)
COc1ccc2c(c1)CCc1c(C(=O)Nc3c(C)n(C)n(-c4ccccc4)c3=O)noc1-2	21100 (active)
COCCNC(=O)C1(C)CCCN(Cc2cccc(F)c2)C1 (stereo not given)	2750
COC(=O)c1sc(=S)n(-c2ccccc2)c1N	20900 (active)
O=C(Nc1ccc(Cl)cn1)c1ccccc1-c1ccccc1	3610
Cc1ccc(-n2nc(N)c3c(=O)oc(N(C)C)nc32)cc1	23400 (active)
CCn1c(SCC(=O)NCC2CCCO2)nc2ccccc21 (stereo not given)	4090
CC(=O)c1c(Nc2ccccc2)sc(C(=O)c2ccccc2)c1C	2060
COc1cccc(Cn2cc(/C=N/NC(=O)c3cc(O)cc(O)c3)c3ccccc32)c1	5960
O=S1(=O)CC(N2CCN(CCO)CC2)CN1Cc1cn(Cc2ccc(Cl)cc2)nn1 (stereo not given)	5500
O=C(c1cccc(Br)c1)N1CCN(C2=NS(=O)(=O)c3ccccc32)CC1	5480
COc1ccc(O)c(C=Nc2cc(C)on2)c1	22400 (active)
CC(=O)c1c(N2CCOCC2)nc(=S)n(Cc2ccccc2)c1C	2990
Cc1cc(C(F)(F)F)nc(SCC(=O)Nc2nccs2)n1	4960
O=C(NCc1ccco1)C1CCCN(S(=O)(=O)c2ccccc2)C1 (stereo not given)	21200 (active)
COc1ccc(C(=O)NC(=S)N2CCCCC2c2cccnc2)cc1OC (stereo not given)	4080
CC(NC(=O)Nc1ccc2c(c1)OCO2)c1ccncc1 (stereo not given)	2060
CC1=C(C(=O)Nc2ccc(Cl)cc2)C(c2ccco2)NC(=O)N1 (stereo not given)	21000 (active)
COC(=O)c1ccc(CSc2nc3cc(Cl)ccc3o2)cc1	22300 (active)

SMILES	fluorescence intensity
OC(c1ccc(Cl)cc1)c1ncc(-c2ccc(Cl)cc2)[nH]1 (stereo not given)	3850
CCN(C(=O)CSc1nnnn1-c1ccccc1OC)C1CCS(=O)(=O)C1 (stereo not given)	5910
O=C(CSCc1ccccc1Cl)NNC(=O)c1ccccc1	18500 (active)
Cc1ccc(NC(=O)CSc2nnc(COc3ccccc3C)o2)cc1	3160
Cc1noc(NS(=O)(=O)c2ccc(N3CC(O)=C(c4ccccc4)C3=N)cc2)c1C	2440
COc1ccc(Cl)cc1NC(=O)c1oc(C)nc1C	11300
CC1CC(C)CN(C(=O)CSc2nnc(CSc3ncccn3)n2C)C1 (stereo not given)	4260
COc1cc(NC(=O)c2cc(-c3ccc(F)cc3OC(C)C)n[nH]2)cc(OC)c1OC	3570
O=C(c1cccs1)N1CCCC(c2nc(-c3ccc(F)cc3)no2)C1 (stereo not given)	11100
Cc1cc(C(=O)OCC(=O)Nc2ccccc2Cl)c(C)o1	8500
CSCCC(c1nnnn1Cc1ccccc1)N1CCN(C/C=C/c2ccccc2)CC1 (stereo not given)	6070
O=C(NCCO)c1cccc(-c2cccc3nccn23)c1	3960
COc1ccc(S(=O)(=O)N2CCCC(C(=O)Nc3ccc(NC(=O)c4ccccn4)cc3)C2)cc1 (stereo not given)	22100 (active)
CCOc1ccc(OCC)c(NC(=O)CCS(=O)(=O)c2ccc(C)cc2)c1	3840
O=S1(=O)CC(NCc2ccccc2)C(Nc2ccc(Cl)cc2)C1 (stereo not given)	3670
O=C(O)CCn1c(Cc2ccccc2)nc2ccccc21	4070
O=C(Cc1ccc(-n2c(=O)c3sccc3n(Cc3ccc(F)cc3)c2=O)cc1)NCc1ccco1	5860
NNC(=O)c1ccc(COCC(F)(F)C(F)F)cc1	4020
Cc1ccccc1SCC(=O)OCC(=O)N1CC(=O)Nc2ccccc21	3940
Cc1cccc(OCc2nnc(SCn3nnc4ccccc4c3=O)o2)c1	4060

SMILES	fluorescence intensity
CCCc1c(-c2ccccc2F)ncn1Cc1ccccc1OC	6360
Cc1noc(C)c1C(=O)OCC(=O)N1CCN(S(=O)(=O)c2ccc3ccccc3c2)CC1	4540
Cc1ccc(C(=O)CSc2nc3ccccc3c(=O)n2N)o1	19100 (active)
COc1ccc(NC(=O)C2Cc3c(-c4cccc(NC(C)=O)c4)ccnc3O2)cc1OC (stereo not given)	3970
COc1cccc(N(CC(=O)NC2CCCC2)C(=O)Cn2nnc(-c3ccc(C)o3)n2)c1	5040
COc1ccc(Sc2ccc(NC(=O)c3cccc(Cl)c3)cc2C#N)cc1	3440
Cc1cc(C(=O)Nc2nnc(C3CC3)s2)c(C)s1	5450
CCN(CC(=O)NC(=O)NCc1ccccc1)Cc1nc2ccccc2c(=O)[nH]1	4790
CCCCC[C@@H]1C=C(C(=O)OCC)[C@H](c2ccccc2)N1S(=O)(=O)c1ccc(C)cc1	6420
C=CCc1cccc2cc(C(=O)NC3CCCC3)c(=O)oc12	2230
CCS(=O)(=O)c1ccc2oc(SCC(=O)N3c4ccccc4CC3C)nc2c1 (stereo not given)	8960
CCc1nc2c(OCc3ccccc3)cccn2c1N(C)C(=O)c1ccco1	2960
CCc1ccnc(NS(=O)(=O)c2ccc3c(c2)OCCO3)c1	6030
CN(C)C(CNC(=O)c1cccc(C#N)c1)c1ccco1 (stereo not given)	3360
CCNC(=O)N1CCN(S(=O)(=O)c2ccc3c(c2)OCCCO3)CC1	5340
Cc1occc1C(=O)NC1CCCN(Cc2ccc(CC(C)C)cc2)C1 (stereo not given)	7560
O=c1c([N+](=O)[O-])cccn1Cc1ccc(F)cc1Cl	4380
Cc1ccc(NS(=O)(=O)c2cc3c(cc2Br)NC(=O)CO3)cc1C	2960
CCCN1C(=O)C(NC(C)=O)c2cc(OC)ccc21 (stereo not given)	2550
O=C(Nc1ccc(N2CCN(C(=O)C3CC3)CC2)cc1)c1cccs1	2520
